{"source": "the supplement of paper PMC8728848", "test_in_all_cases": "glycan array binding signal (z-score within array); higher = stronger binding", "details_in_all_cases": "glycan notation: IUPAC condensed, linker removed", "key": {"[1]": {"biological_target": "Gal(b1-4)GlcNAc(b1-3)[Fuc(a1-3)GlcNAc(b1-6)]Gal(b1-4)Glc", "procedure,_shortened": "(§1)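 From the Consortium for Functional Glycomics database, 3228 arrays were curated, keeping only those whose protein sequence was available. Binding is given as a within-array Z-score averaged across arrays sharing a protein sequence and across linkers. Negative Z-scores can be read as non-binding.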"}, "Gal3S(b1-4)Glc": {"biological_target": "Gal3S(b1-4)Glc", "procedure,_shortened": "as §1"}, "Gal4S6S(b1-4)GlcNAc": {"biological_target": "Gal4S6S(b1-4)GlcNAc", "procedure,_shortened": "as §1"}, "[2]": {"biological_target": "GalNAc(b1-3)Gal(a1-4)Gal(b1-4)GlcNAc", "procedure,_shortened": "as §1"}, "GalNAc3S(b1-4)GlcNAc": {"biological_target": "GalNAc3S(b1-4)GlcNAc", "procedure,_shortened": "as §1"}, "[3]": {"biological_target": "GlcNAc(a1-4)Gal(b1-4)GlcNAc(b1-3)Gal(b1-4)Glc", "procedure,_shortened": "as §1"}, "[4]": {"biological_target": "GlcNAc(a1-6)Gal(b1-4)GlcNAc", "procedure,_shortened": "as §1"}, "[5]": {"biological_target": "GlcNAc(b1-2)[GlcNAc(b1-4)]Man(a1-3)[GlcNAc(b1-4)][GlcNAc(b1-2)[GlcNAc(b1-6)]Man(a1-6)]Man(b1-4)GlcNAc(b1-4)GlcNAc", "procedure,_shortened": "as §1"}, "[6]": {"biological_target": "GlcNAc(b1-3)Gal(b1-4)GlcNAc(b1-2)Man(a1-3)[GlcNAc(b1-3)Gal(b1-4)GlcNAc(b1-2)Man(a1-6)]Man(b1-4)GlcNAc(b1-4)[Fuc(a1-6)]GlcNAc", "procedure,_shortened": "as §1"}, "[7]": {"biological_target": "GlcNAc(b1-3)Gal(b1-4)GlcNAc(b1-3)Gal(b1-4)GlcNAc(b1-3)GalNAc", "procedure,_shortened": "as §1"}, "Man(a1-6)Man": {"biological_target": "Man(a1-6)Man", "procedure,_shortened": "as §1"}, "Man(b1-4)GlcNAc": {"biological_target": "Man(b1-4)GlcNAc", "procedure,_shortened": "as §1"}, "Neu5Ac(a2-3)Gal": {"biological_target": "Neu5Ac(a2-3)Gal", "procedure,_shortened": "as §1"}, "[8]": {"biological_target": "Neu5Ac(a2-3)Gal(b1-3)GalNAc(b1-4)[Neu5Ac(a2-3)]Gal(b1-4)Glc", "procedure,_shortened": "as §1"}, "[9]": {"biological_target": "Neu5Ac(a2-3)Gal(b1-3)GalNAc(b1-4)[Neu5Ac(a2-8)Neu5Ac(a2-3)]Gal(b1-4)Glc", "procedure,_shortened": "as §1"}, "[10]": {"biological_target": "Neu5Ac(a2-3)Gal(b1-3)GlcNAc(b1-2)Man(a1-3)[Neu5Ac(a2-3)Gal(b1-3)GlcNAc(b1-2)Man(a1-6)]Man(b1-4)GlcNAc(b1-4)GlcNAc", "procedure,_shortened": "as §1"}, "[11]": {"biological_target": "Neu5Ac(a2-3)Gal(b1-4)GlcNAc(b1-6)[Neu5Ac(a2-3)Gal(b1-3)]GalNAc", "procedure,_shortened": "as §1"}, "[12]": {"biological_target": "Neu5Ac(a2-3)[Neu5Ac(a2-6)]GalNAc", "procedure,_shortened": "as §1"}, "[13]": {"biological_target": "Neu5Ac(a2-6)Gal(b1-4)GlcNAc(b1-2)Man", "procedure,_shortened": "as §1"}, "[14]": {"biological_target": "Neu5Ac(a2-6)Gal(b1-4)GlcNAc(b1-2)Man(a1-6)[Man(a1-3)]Man(b1-4)GlcNAc(b1-4)GlcNAc", "procedure,_shortened": "as §1"}, "[15]": {"biological_target": "Neu5Ac(a2-6)Gal(b1-4)GlcNAc(b1-3)Gal(b1-4)GlcNAc(b1-2)Man(a1-3)[Neu5Ac(a2-6)Gal(b1-4)GlcNAc(b1-3)Gal(b1-4)GlcNAc(b1-2)Man(a1-6)]GalNAc", "procedure,_shortened": "as §1"}, "[16]": {"biological_target": "Neu5Ac(a2-6)GlcNAc(b1-4)GlcNAc", "procedure,_shortened": "as §1"}, "[17]": {"biological_target": "Neu5Ac(a2-6)GlcNAc(b1-4)GlcNAc(b1-4)GlcNAc", "procedure,_shortened": "as §1"}, "[18]": {"biological_target": "Neu5Ac(a2-8)Neu5Ac(a2-3)Gal(b1-4)GlcNAc", "procedure,_shortened": "as §1"}, "[19]": {"biological_target": "Neu5Ac(a2-8)Neu5Ac(a2-8)Neu5Ac(a2-8)Neu5Ac(a2-3)[GalNAc(b1-4)]Gal(b1-4)Glc", "procedure,_shortened": "as §1"}, "[20]": {"biological_target": "Neu5Ac9Ac(a2-3)Gal(b1-4)GlcNAc", "procedure,_shortened": "as §1"}, "Neu5Gc(a2-6)GalNAc": {"biological_target": "Neu5Gc(a2-6)GalNAc", "procedure,_shortened": "as §1"}, "[21]": {"biological_target": "Neu5Gc(a2-8)Neu5Gc(a2-3)Gal(b1-4)GlcNAc", "procedure,_shortened": "as §1"}}, "note": "Shown is part of a subset that was picked to be rich in the strongest signals."}
{"binder": "Awp3 (Candida glabrata), B4UN32 (protein) MISFVTLLAILGLLSISWADQTVRSVAGDQRVTDPVIVGDNSILDYYGGSNYDFSNNFEIGRGTLYIGKESYFSSFQSAPTDVPNSFHLLIKNTNNLQNNGQFIIENIKRHANQCSNSSIQVFPINFQNDGEFEIISGGVEGRCCLPTSVIAPQNFLNNGKFYYKVLTDTGSIYSGSCMQNVDIGASTTTTVNNNLWEFTGSINAQINGAVSGAAQINLDGSNMFVNANTFSGQVVNLINGGSFLQTSDPLSNIVVINGLGTSDTGVTSIAVKGKGKSFTYNPSSGIVKLTTVEGKTYAYQIGCGYNTKKFITNNDSGASYESADNFFVLTYSEPYSPQTCQLENSSIFSSNFISTSTSSSSSSSSASSLPSSMSSSLPSSLSSSLSSSLSSSMSSSMSSLFIIPPPYTTTRSSGSSIIDTEIVSFYSTTDSPGHTITGTTTTTLYGPHTHSSVSTPSSSSESSTTSNSSIESSSLPHTSVSSTPESSITPSSNTISSSPTSDFSSVQSSSIMESSSVVASSSVINSSSIVDSSSSSASSLPSSMSSSLSSSMSSSLPSSMSSSLSSSLSSSLSSSMSSSMSSLFIIPPPYTTTRSSGSSIIDTEIVSFYSTTDSPGHTITGTTTTTLYGPHTHSSVSTPSSSSESSTTSNSSIESSSLPHTSVSSTPESSITPSSNTISSSPTSDFSSVQSSSIMESSSVVASSSVINSSSIVDSSSSSASSLPSSMPSSLPSSMSSSLSSSMSSSLSSSLSSSLSSSMSSSMSSLFIIPPPYTTTRSSGSSIIDTEIVSFYSTTDSPGHTITGTTTTTLYGPHTHSSVSTPSSSSESSTTSNSSIESSSLPHTSVSSTPESSITPSSNTISSSPTSDFSSVQSSSIMESSSVVASSSATQSSSVINSSSIVDSSSSSASSLPSSMPSSLPSSLSSSLSSSLSSSMSSSMSSLFIIPPPYTTTRSSGSSIIDTEIVSFYSTTDSPGHTITGTTTTTLYESSIYSSSSSTIQESELSNTSRTTMTSNSSVSISSTSSRSSFSNTKSSTIVISQSASLPDSKTDIILSTSSNIGYSSRSLLSDLGTSISDSDIHHSVLHSTESYSSNESGTNPFTSIASLSNFIPESSSHTSTALGSENSVISSDILTTMSHPVATNSGDKPTTPKRSEQVSTTMTSSGPTPDTSSFDTDGMSAYSRPEFTTNSLEVNKSSTSQLGNNKQTFSNLQLESTRPHSENEVDNNTRLLQSIQQSSTYGTNNVNPLSPTGSISIPLTEDGQGDNNNWNSPATNDLCTQISFNLTATTITVTDRITITDSIHDISSEVITSYIYQTIVDQKTVTQTVDGKSLANKMSSIPKPSSRSLIQPQPPVAIELQEGAASTSRVSLVSLFISIILVLL", "values": [{"measurement": "glycan array binding signal (z-score)", "setting": "[1]", "value": -0.665}, {"measurement": "glycan array binding signal (z-score)", "setting": "Gal3S(b1-4)Glc", "value": -0.288}, {"measurement": "glycan array binding signal (z-score)", "setting": "Gal4S6S(b1-4)GlcNAc", "value": 0.372}, {"measurement": "glycan array binding signal (z-score)", "setting": "[2]", "value": 0.048}, {"measurement": "glycan array binding signal (z-score)", "setting": "GalNAc3S(b1-4)GlcNAc", "value": 3.17}, {"measurement": "glycan array binding signal (z-score)", "setting": "[3]", "value": -0.466}, {"measurement": "glycan array binding signal (z-score)", "setting": "[4]", "value": -0.59}, {"measurement": "glycan array binding signal (z-score)", "setting": "[5]", "value": -1.54}, {"measurement": "glycan array binding signal (z-score)", "setting": "[6]", "value": 2.04}, {"measurement": "glycan array binding signal (z-score)", "setting": "[7]", "value": 0.914}, {"measurement": "glycan array binding signal (z-score)", "setting": "Man(a1-6)Man", "value": 0.889}, {"measurement": "glycan array binding signal (z-score)", "setting": "Man(b1-4)GlcNAc", "value": 0.34}, {"measurement": "glycan array binding signal (z-score)", "setting": "Neu5Ac(a2-3)Gal", "value": -1.36}, {"measurement": "glycan array binding signal (z-score)", "setting": "[8]", "value": -0.398}, {"measurement": "glycan array binding signal (z-score)", "setting": "[9]", "value": -0.714}, {"measurement": "glycan array binding signal (z-score)", "setting": "[10]", "value": 0.813}, {"measurement": "glycan array binding signal (z-score)", "setting": "[11]", "value": -2.35}, {"measurement": "glycan array binding signal (z-score)", "setting": "[12]", "value": -0.108}, {"measurement": "glycan array binding signal (z-score)", "setting": "[13]", "value": -0.199}, {"measurement": "glycan array binding signal (z-score)", "setting": "[14]", "value": 0.591}, {"measurement": "glycan array binding signal (z-score)", "setting": "[15]", "value": 3.08}, {"measurement": "glycan array binding signal (z-score)", "setting": "[16]", "value": 2.86}, {"measurement": "glycan array binding signal (z-score)", "setting": "[17]", "value": 2.42}, {"measurement": "glycan array binding signal (z-score)", "setting": "[18]", "value": -1.76}, {"measurement": "glycan array binding signal (z-score)", "setting": "[19]", "value": 1.87}, {"measurement": "glycan array binding signal (z-score)", "setting": "[20]", "value": -0.226}, {"measurement": "glycan array binding signal (z-score)", "setting": "Neu5Gc(a2-6)GalNAc", "value": -0.186}, {"measurement": "glycan array binding signal (z-score)", "setting": "[21]", "value": 0.721}]}
